Out of some 320,000 compounds screened, about 2,100 (0.66%) were called active. Inconclusive results (about 53%) are left out. Calls follow the shape of the dose curve; as a rule, active = well fitted inhibition curve with a large enough effect in the signal ratio, with a control signal flat (not every such curve was filed as active); inconclusive = small, poorly fitted or top-dose-only effect, or effect the other way, or a change in a side signal; inactive = flat fitted curve, though single readings scatter; the % refers to the signal ratio. This excerpt belongs to a sample that is enriched for actives.
Potency is read from the fitted curve at half-maximal effect.

The nature of this assay: qHTS Assay for Lipid Storage Modulators in Drosophila S3 Cells.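 As to cell number change: cells counted by Cell Tracker Red CMTPX staining in the red channel.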 As to lipid storage change, negative = inhibition: % is scaled to controls: 0 for no effect and ±100 for the full control effect. The note with it: BODIPY lipid droplet fluorescence, 18-24 h, cells fed with added oleic acid; cell number change: measured here: cell count max response; series mostly up to 46.1 µM; lipid storage change, negative = inhibition: at the top concentration. An excerpt:
NIH Molecular Libraries Probe Production Centers Network [MLPCN] NIH Chemical Genomics Center [NCGC] MLPCN Grant: 1 R03 MH085686-01 Assay Submitter (PI): Beller, Mathias; Max-Planck-Institut fur Biophysikalische Chemie NCGC Assay Overview: Storing lipids as a reservoir for energy or the anabolism of elementary metabolites is a common feature of probably all cells and is conserved from bacteria to humans. The universal cellular lipid storage organelle is the so-called lipid storage droplet (LD). Although ubiquitous, LDs share a simple structure composed of a hydrophobic core that harbors the storage lipids, which is shielded by a droplet-specific phospholipid monolayer to which proteins are attached. The current model of LD biogenesis involves an incorporation of the lipid core into the membrane leaflets of the endoplasmic reticulum (ER) followed by a subsequent budding-like maturation of a LD, which ultimately pinches off. Once released, LD volume can increase by localized lipogenesis or fusion of existing droplet. Storage lipids are re-mobilized enzymatically by lipase activity. Lipase regulation in the adipocyte is heavily studied and involves multiple components including catecholamine signaling, the LD-associated proteins Perilipin and comparative gene identification (CGI-58) and at least two lipases named hormone sensitive lipase (HSL) and adipocyte triglyceride lipase (ATGL). LD regulation outside of the adipocyte is poorly understood and only few components are known. However, there is an urgent need to learn more about ectopic fat depots as mislocalized storage of lipids, for example in the liver or muscle, is an eminent health problem associated with insulin resistance or the metabolic syndrome. We developed a laser-scanning cytometer assay to enable 1,536-well screening and combined the results of the small molecules screen with an RNAi database based on lipid storage.
Triacsin C (Sigma-Aldrich T-4540), an inhibitor of long-chain fatty acyl CoA synthetase that blocks synthesis of triglycerides, was used as a positive control for lipid under-storage. A total of 23 nL of compound solution of different concentrations were transferred to the assay plates using a Kalypsys pin tool equipped with a 1,536-pin array containing 10-nL slotted pins (FP1S10, 0.457-mm diameter, 50.8 mm long; V&P Scientific). One microliter of oleic acid (400 uM) was added, and the plate was lidded with stainless steel rubber gasket lined lids containing pinholes. […] Fluorescence was detected by excitation of the fluorophores with a 488-nm laser on an Acumen Explorer (TTP Lab Tech). The total intensity in channel 2 (500-530 nm) reflected lipid droplet accumulation. Cells were detected using channel 3 (575-640 nm) with 5-um width and 100-um depth filters. The ratio of the number of objects in PMT channel 2 over the number of objects in PMT channel 3 was also calculated. Percent activity was computed relative to an internal control (100% inhibited lipid droplet deposition due to the presence of 20 uM Triacsin C), which was added to 32 wells/plate.
Background: qHTS replaces the single test concentration by a dilution series.
Take `O=C(c1ccc(Cl)cc1)N1CCN(c2ccc(F)cc2)CC1`: the “lipid storage change, negative = inhibition” value is 8.11% (inactive) and the cell number change was determined as -2.3%.

With `Cc1ccc(NC(=O)CSc2ccc3nnc(-c4cccnc4)n3n2)cc1`, the result was inactive and the cell number change was -9.27%.

For `COc1ccccc1C1(CC(=O)O)CCOC(C(C)C)C1` (stereo unspecified), the “lipid storage change, negative = inhibition” value was -17.5% (inactive) and the cell number change is -4.59%.

Regarding `CC(=O)c1c(C)nn(C(C)CC(=O)O)c1C` (stereo unspecified), the “lipid storage change, negative = inhibition” value is -5.84% (inactive) and the cell number change was -4.59%.

Turning to `CC(Sc1ccc2ccccc2c1)C(=O)NC(N)=O` (stereo unspecified), the “lipid storage change, negative = inhibition” value was -6.27% (inactive) and the cell number change is 22.5%.

Turning to `CC(=O)c1cccc(NC(=O)Nc2ccc(C(=O)N3CCCC3)cc2)c1`, the “lipid storage change, negative = inhibition” value is -1.01% (inactive) and the cell number change was found to be 14.3%.

For `Brc1ccccc1CN1CCC(N2CCCCC2)CC1`, the result was inactive and the cell number change was -5.87%.

On to `COc1ccccc1-n1c(SCC(=O)N2CCOCC2)nc(O)cc1=O`, for which the compound was classed as inactive and the cell number change is -21.1%.

Take `O=C(NCCCN1CCOCC1)C1(c2ccccc2)CCOCC1`: the Potency was 3.66 µM (active) and the cell number change was 2.27%.

For `CC(NC(=O)c1ccc(S(=O)(=O)Nc2ccccc2)cc1)c1ccc(S(N)(=O)=O)cc1` (stereo unspecified), the “lipid storage change, negative = inhibition” value was 11.1% (inactive) and the cell number change was determined as 2.41%.

Take `Cc1nn(Cc2ccc(C(=O)O)o2)c(C)c1[N+](=O)[O-]`: the “lipid storage change, negative = inhibition” value is -2.98% (inactive) and the cell number change is 19.3%.

As to `O=C(CC(Sc1ccc(Br)cc1)C(=O)O)c1ccc(F)cc1` (stereo unspecified), the “lipid storage change, negative = inhibition” value is -0.707% (inactive) and the cell number change is -1.05%.

Consider `O=C(CNc1cccc(S(=O)(=O)N2CCCCCC2)c1)Nc1cccc([N+](=O)[O-])c1`, for which the Potency is 20.6 µM (active) and the cell number change was determined as 20.3%.

For the compound `COc1ccc(CNC(=O)c2ccc(N3CCCC3=O)cc2)cc1`, the “lipid storage change, negative = inhibition” value is 25.4% (inactive) and the cell number change is 23.1%.

`CCCCN1C(=S)NC[C@@H]1Cc1cccc2ccccc12`: the “lipid storage change, negative = inhibition” value was 15.5% (inactive) and the cell number change is 2.45%.

For `COC(=O)c1[nH]c2ccc(Cl)cc2c1NC(=O)C1CC1`, the “lipid storage change, negative = inhibition” value was 8.69% (inactive) and the cell number change was determined as 1.77%.

`O=C(CN1CCN(c2ccc(O)cc2)CC1)Nc1cc(S(=O)(=O)N2CCCCC2)ccc1Cl`: the “lipid storage change, negative = inhibition” value was 10.5% (inactive) and the cell number change came out at 21%.

As for `CCOC(=O)C(N)CSC1CC(=O)N(c2ccc(OC)cc2)C1=O` (stereo unspecified), the Potency is 3.26 µM (active) and the cell number change was determined as -13.3%.

Regarding `CC(=O)N1CCN(c2ccccc2NC(=O)COc2cc(C)cc(C)c2)CC1`, the “lipid storage change, negative = inhibition” value is -100% (inactive) and the cell number change stood at 13.5%.

With `CC(SCc1ccccc1)C(=O)Nc1ccccc1-c1ccccc1` (stereo unspecified), the “lipid storage change, negative = inhibition” value is -6.56% (inactive) and the cell number change was 8.62%.

For the compound `CCC(C)NC(=O)c1c(N)n(/N=C/c2ccccn2)c2nc3ccccc3nc12` (stereo unspecified), the “lipid storage change, negative = inhibition” value is 16.9% (inactive) and the cell number change was determined as 8.8%.

Turning to `O=S(=O)(NCc1ccccn1)C(F)(F)F`, the “lipid storage change, negative = inhibition” value is -17.1% (inactive) and the cell number change is 15.5%.

Consider `Cc1ccccc1NS(=O)(=O)c1ccc(NS(=O)(=O)c2cccs2)cc1`, for which the compound was called inactive and the cell number change was found to be 22.7%.

For the compound `C=CCn1c(SCc2ccc(C(=O)NCCO)cc2)nc2sc(C)c(C)c2c1=O`, the “lipid storage change, negative = inhibition” value is 3.04% (inactive) and the cell number change was 22.5%.

As for `COCCn1c(SCC(=O)NCCc2ccc(OC)c(OC)c2)nc2c([nH]c3ccccc32)c1=O`, the “lipid storage change, negative = inhibition” value is 5.55% (inactive) and the cell number change was found to be 5.96%.

For `COc1cc(CNC2CCCCC2OC)cc(OC)c1OC` (stereo unspecified), the “lipid storage change, negative = inhibition” value was -4.46% (inactive) and the cell number change was 3.58%.

Turning to `COC(=O)c1cccc(NC(=O)NC(=O)c2ccccc2Cl)c1`, the “lipid storage change, negative = inhibition” value is -0.414% (inactive) and the cell number change amounted to -8.19%.

For `COc1ccc(N=C2NC(=O)/C(=C/c3ccco3)S2)cc1`, the “lipid storage change, negative = inhibition” value was -1.57% (inactive) and the cell number change was 15.8%.

`CCOc1ccc(S(=O)(=O)N2CCCC(C(=O)NCc3ccncc3)C2)cc1Cl` (stereo unspecified): the Potency was 1.03 µM (active) and the cell number change was found to be 25.2%.

For the compound `CC(C)/C(=N/Nc1ccccc1[N+](=O)[O-])c1ccccc1`, the Potency was 9.2 µM (active) and the cell number change was found to be -12.6%.

As for `COc1ccc(NC(=O)c2ccc(C(=O)Nc3ccc(OC)cc3OC)cc2)c(OC)c1`, the compound was classed as inactive and the cell number change is 1.2%.

With `CCN(CCNC(=O)C1CCN(S(=O)(=O)c2c(C)noc2C)CC1)c1ccccc1`, the “lipid storage change, negative = inhibition” value was 3.9% (inactive) and the cell number change is 0.289%.

For `Cc1nc(NS(=O)(=O)c2ccccc2)sc1NC(=O)Nc1ccc(Cl)cc1`, the “lipid storage change, negative = inhibition” value was 7.91% (inactive) and the cell number change was 3.01%.

Regarding `O=C1Nc2ccc(Cl)cc2C(C#CC2CC2)(C(F)(F)F)O1` (stereo unspecified), the Potency was 9.2 µM (active) and the cell number change was -25.6%.

Regarding `O=C(CSc1nccn1Cc1ccco1)Nc1ccccc1`, the “lipid storage change, negative = inhibition” value was -11.6% (inactive) and the cell number change is 2.09%.

As to `CCCNC(=O)c1ccc2c(c1)S(=O)(=O)c1ccccc1C2=O`, the “lipid storage change, negative = inhibition” value was -27.4% (inactive) and the cell number change is 6.31%.

Take `COc1ccc(CNC(=O)CCC(=O)Nc2nnc(CC(C)C)s2)cc1`: the “lipid storage change, negative = inhibition” value was 0.276% (inactive) and the cell number change was 5.14%.

As for `CC(=O)N1CCc2cc(S(=O)(=O)CCC(=O)N3CCN(c4ccccn4)CC3)ccc21`, the “lipid storage change, negative = inhibition” value is 11.4% (inactive) and the cell number change is 3.02%.

As for `COc1ccc([C@@H]2[C@@H]3C(=O)N(C(C)(C)C)C(=O)[C@@H]3[C@]3(Cc4ccc(Cl)cc4)C(=O)N(c4ccc(OC)cc4)C(=O)N23)cc1`, the “lipid storage change, negative = inhibition” value is 11.9% (inactive) and the cell number change was 16%.

As for `Cc1cc(C)nc(N2CCN(C(=O)CCC(=O)Nc3nnc(C(C)C)s3)CC2)n1`, the compound was classed as inactive and the cell number change was found to be 0.873%.

Turning to `Cc1cccc(-c2nc(CN3CCCC(C(=O)NC4CCCCCC4)C3)c(C)o2)c1` (stereo unspecified), the “lipid storage change, negative = inhibition” value is -4.34% (inactive) and the cell number change was 2.33%.

Turning to `CN(c1ccccc1)S(=O)(=O)c1cccc(NC(=O)CSc2nnc(C3CC3)n2C)c1`, the Potency was 23.1 µM (active) and the cell number change amounted to 4.1%.

Turning to `COc1cc(C(c2c(C)[nH][nH]c2=O)c2c(C)[nH][nH]c2=O)ccc1OS(=O)(=O)c1ccccc1`, the “lipid storage change, negative = inhibition” value was 16.7% (inactive) and the cell number change came out at -3.94%.

On to `COc1cc2c(cc1OC)CN(C(=O)Nc1ccccc1)CC2`, for which the “lipid storage change, negative = inhibition” value is -18.6% (inactive) and the cell number change stood at 6.01%.

Take `CC(C)(C)NC(=O)C1CCC(CNS(=O)(=O)c2cccc3nsnc23)CC1` (stereo unspecified): the Potency was 18.4 µM (active).

Turning to `CCCCN1C(=O)C2NN=C(C(=O)OC)C2C1=O` (stereo unspecified), the “lipid storage change, negative = inhibition” value was -2.98% (inactive) and the cell number change is 1.06%.
